Laboratory results published in the supplement of paper PMC10849652.
Of roughly 7,900 targets only a part is listed; those with a hit were picked by preference. About 0.6% of all pairs of compound and target were hits. A number with no mark means an inactive call.

Experiments:
Test in all cases: log2 fold change, soluble protein after heating vs DMSO (PISA); higher = thermal stabilisation; K562 cells, 10 uM, 30 min; active = over 0.2 and 3.5 SD of the protein, either way, in both replicates (recomputed)
[1] = compound: C1COCCN1CCN2C3=CC=CC=C3N=C2NC(=O)C4=CC(=CC=C4)[N+](=O)[O-] [IRAK-1-4 Inhibitor I]
In short: (§1)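 K562 cells (2×10^6 cells/mL) were treated with 10 μM compound for 30 min, and aliquots were heated for 3 min over 48°C-58°C. Pooled aliquots were extracted in PBS with 0.5% NP-40 at 4°C, and the supernatant after 21,000xg for 90 min was measured by TMTpro 16plex LC-MS/MS with channel sums equalised. Reported thermal stability, relative to control samples and from duplicates, is a log2 fold change.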

[2] = compound: C=CC(=O)N1CCC[C@@H](n2nc(-c3ccc(Oc4ccccc4)cc3)c3c(N)ncnc32)C1 [ibrutinib]
In short: as §1

[3] = compound: CC(=O)c1cnc2ccc(-c3cc(Cl)c(O)c(Cl)c3)nc2c1N[C@H]1CC[C@H](CN(C)C)CC1
In short: as §1

[4] = compound: CC(C)(C)Cn1c(N)nc2ccc(-c3[nH]c(C(C)(C)C)nc3-c3ccc(F)cc3)nc21 [ralimetinib]
In short: as §1

[5] = compound: CC(C)(O)CC(=O)NCCn1ccc2ncnc(Nc3ccc(Oc4cccc(C(F)(F)F)c4)c(Cl)c3)c21
In short: as §1

[6] = compound: CC(C)C1=C2N=C(C=C(N2N=C1)NCC3=CC=CC=C3)NCCCCCCN
In short: as §1

[7] = compound: CC(C)C[C@@H](C=O)NC(=O)[C@H](CC(C)C)NC(=O)[C@H](CC(C)C)NC(=O)OCc1ccccc1
In short: as §1

[8] = compound: CC(C)N(C[C@H]1O[C@@H](n2cnc3c(N)ncnc32)[C@H](O)[C@@H]1O)[C@H]1C[C@@H](CCc2nc3cc(C(C)(C)C)ccc3[nH]2)C1 [pinometostat]
In short: as §1

[9] = compound: CC1=C(C(CC(=O)N1)C2=CC=C(C=C2)C(F)(F)F)C(=O)NC3=C(C=C4C(=C3)C=NN4)F
In short: as §1

[10] = compound: CC1=C(C2=C(C=C1)C(=O)C3=CC=CC=C3N2CCCN)C
In short: as §1

Chain of UniProt Q7Z5K2 (Q7Z5K2 whole entry, looked up): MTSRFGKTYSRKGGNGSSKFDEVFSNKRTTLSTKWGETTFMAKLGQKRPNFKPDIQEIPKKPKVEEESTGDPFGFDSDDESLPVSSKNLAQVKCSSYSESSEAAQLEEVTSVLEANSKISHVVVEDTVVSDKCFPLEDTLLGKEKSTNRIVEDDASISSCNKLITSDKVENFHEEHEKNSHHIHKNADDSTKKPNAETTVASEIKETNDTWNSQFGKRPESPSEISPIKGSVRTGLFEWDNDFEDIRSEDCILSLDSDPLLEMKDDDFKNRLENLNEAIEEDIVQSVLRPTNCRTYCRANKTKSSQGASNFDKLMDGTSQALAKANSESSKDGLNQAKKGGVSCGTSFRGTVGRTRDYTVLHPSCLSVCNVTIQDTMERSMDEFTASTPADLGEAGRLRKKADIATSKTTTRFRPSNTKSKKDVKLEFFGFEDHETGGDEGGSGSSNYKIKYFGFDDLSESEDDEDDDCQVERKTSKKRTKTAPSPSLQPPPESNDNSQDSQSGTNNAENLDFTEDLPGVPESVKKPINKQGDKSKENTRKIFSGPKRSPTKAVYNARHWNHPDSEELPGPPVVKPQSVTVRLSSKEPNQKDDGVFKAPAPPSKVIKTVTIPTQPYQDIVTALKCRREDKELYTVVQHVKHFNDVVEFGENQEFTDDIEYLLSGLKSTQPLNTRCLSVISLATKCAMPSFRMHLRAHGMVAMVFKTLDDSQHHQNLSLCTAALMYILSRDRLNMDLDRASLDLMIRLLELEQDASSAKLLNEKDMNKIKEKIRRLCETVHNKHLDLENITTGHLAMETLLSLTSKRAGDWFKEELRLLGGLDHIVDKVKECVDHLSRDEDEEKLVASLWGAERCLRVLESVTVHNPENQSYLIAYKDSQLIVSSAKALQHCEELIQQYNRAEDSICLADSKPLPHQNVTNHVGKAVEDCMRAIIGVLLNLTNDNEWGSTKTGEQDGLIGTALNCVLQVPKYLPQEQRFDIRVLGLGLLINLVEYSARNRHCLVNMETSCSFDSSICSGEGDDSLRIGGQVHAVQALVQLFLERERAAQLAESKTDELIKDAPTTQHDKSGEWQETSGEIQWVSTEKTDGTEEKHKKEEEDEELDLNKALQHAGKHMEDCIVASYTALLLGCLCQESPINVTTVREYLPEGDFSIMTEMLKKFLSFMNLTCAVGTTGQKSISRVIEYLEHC
Chain of UniProt A0JNW5 (A0JNW5 whole entry, looked up): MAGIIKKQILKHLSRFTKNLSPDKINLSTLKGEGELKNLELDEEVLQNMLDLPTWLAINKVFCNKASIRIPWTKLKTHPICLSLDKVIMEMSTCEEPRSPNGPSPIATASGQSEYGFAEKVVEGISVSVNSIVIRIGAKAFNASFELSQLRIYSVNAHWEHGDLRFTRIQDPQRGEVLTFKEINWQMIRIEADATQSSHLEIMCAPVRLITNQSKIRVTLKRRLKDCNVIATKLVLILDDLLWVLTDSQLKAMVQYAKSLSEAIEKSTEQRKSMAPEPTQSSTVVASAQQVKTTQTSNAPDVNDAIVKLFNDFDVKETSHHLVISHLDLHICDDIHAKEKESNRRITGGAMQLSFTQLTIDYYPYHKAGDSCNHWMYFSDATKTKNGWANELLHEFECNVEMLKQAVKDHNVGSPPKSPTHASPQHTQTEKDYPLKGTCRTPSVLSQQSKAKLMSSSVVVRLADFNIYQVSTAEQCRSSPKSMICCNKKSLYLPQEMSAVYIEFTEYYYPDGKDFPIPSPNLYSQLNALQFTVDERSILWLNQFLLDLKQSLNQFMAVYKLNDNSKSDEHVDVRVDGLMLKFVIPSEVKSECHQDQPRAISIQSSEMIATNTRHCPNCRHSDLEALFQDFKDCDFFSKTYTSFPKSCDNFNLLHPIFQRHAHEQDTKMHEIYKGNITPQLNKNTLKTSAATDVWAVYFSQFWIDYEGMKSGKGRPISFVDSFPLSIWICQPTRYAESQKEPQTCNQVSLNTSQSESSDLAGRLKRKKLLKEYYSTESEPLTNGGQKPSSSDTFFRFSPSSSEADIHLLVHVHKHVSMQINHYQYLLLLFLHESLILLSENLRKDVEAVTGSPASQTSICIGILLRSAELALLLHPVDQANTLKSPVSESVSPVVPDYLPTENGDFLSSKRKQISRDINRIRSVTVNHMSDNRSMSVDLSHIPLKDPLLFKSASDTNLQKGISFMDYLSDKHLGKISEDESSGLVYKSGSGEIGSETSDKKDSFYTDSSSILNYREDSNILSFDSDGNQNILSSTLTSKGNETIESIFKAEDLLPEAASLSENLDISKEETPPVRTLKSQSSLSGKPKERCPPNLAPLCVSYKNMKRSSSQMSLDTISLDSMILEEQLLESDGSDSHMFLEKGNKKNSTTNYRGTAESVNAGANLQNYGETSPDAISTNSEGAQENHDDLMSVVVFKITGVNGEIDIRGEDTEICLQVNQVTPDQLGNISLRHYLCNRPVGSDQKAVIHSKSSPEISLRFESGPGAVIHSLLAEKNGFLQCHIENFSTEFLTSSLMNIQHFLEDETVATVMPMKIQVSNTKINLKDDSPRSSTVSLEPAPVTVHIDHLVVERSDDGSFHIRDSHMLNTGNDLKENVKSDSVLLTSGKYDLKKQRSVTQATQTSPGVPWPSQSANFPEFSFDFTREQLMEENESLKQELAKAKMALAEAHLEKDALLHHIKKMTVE
Chain of UniProt P49754 (P49754 whole entry, looked up): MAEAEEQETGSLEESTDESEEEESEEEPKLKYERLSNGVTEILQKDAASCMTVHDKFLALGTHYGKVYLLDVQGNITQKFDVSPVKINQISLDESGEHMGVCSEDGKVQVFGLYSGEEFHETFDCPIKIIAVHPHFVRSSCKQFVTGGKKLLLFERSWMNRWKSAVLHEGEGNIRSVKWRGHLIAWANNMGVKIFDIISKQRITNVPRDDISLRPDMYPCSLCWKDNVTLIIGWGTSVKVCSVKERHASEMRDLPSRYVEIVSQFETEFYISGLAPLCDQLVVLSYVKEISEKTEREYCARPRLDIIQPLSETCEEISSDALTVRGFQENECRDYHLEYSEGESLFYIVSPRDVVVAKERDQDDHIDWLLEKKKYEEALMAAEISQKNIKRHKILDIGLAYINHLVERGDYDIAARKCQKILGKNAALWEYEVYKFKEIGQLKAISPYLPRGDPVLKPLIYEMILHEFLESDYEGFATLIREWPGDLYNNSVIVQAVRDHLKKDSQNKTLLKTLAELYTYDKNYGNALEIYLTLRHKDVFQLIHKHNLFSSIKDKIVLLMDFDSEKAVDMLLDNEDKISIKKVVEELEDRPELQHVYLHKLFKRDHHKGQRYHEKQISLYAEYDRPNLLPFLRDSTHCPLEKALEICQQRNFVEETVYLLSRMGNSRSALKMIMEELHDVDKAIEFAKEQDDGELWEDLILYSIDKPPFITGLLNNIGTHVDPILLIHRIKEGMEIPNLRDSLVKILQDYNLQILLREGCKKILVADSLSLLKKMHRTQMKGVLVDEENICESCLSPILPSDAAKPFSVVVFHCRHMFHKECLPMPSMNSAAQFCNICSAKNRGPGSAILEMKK
Chain of UniProt Q9UGM6 (Q9UGM6 whole entry, looked up): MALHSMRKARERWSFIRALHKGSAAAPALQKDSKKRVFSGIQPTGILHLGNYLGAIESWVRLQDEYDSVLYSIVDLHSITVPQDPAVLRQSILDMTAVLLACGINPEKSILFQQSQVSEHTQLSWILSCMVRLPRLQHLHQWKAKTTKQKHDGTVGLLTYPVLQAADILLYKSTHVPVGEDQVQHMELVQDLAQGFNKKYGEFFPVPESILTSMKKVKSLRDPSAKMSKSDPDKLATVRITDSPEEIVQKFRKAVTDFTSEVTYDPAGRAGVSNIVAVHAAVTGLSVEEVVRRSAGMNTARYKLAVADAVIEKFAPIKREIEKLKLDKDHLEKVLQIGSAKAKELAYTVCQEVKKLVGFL
Chain of UniProt Q9H4I3 (Q9H4I3 whole entry, looked up): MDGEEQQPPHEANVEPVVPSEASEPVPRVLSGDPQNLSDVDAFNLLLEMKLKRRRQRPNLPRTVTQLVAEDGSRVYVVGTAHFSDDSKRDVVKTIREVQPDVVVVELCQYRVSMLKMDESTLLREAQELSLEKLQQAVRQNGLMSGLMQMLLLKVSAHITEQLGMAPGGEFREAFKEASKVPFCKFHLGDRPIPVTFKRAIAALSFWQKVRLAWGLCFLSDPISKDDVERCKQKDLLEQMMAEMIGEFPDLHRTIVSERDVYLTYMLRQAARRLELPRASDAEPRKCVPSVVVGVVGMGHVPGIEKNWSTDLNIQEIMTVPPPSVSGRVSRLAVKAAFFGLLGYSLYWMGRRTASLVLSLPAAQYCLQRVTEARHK
Chain of UniProt Q92890 (Q92890 whole entry, looked up): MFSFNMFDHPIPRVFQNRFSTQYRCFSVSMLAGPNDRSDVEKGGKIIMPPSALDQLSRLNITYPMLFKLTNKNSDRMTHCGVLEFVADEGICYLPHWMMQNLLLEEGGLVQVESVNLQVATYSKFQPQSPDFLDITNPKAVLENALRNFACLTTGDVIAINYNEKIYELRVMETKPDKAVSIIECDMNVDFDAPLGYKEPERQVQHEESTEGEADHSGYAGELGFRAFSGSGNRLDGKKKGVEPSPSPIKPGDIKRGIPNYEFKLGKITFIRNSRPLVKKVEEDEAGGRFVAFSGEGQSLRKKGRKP
Chain of UniProt Q9Y6I4 (Q9Y6I4 whole entry, looked up): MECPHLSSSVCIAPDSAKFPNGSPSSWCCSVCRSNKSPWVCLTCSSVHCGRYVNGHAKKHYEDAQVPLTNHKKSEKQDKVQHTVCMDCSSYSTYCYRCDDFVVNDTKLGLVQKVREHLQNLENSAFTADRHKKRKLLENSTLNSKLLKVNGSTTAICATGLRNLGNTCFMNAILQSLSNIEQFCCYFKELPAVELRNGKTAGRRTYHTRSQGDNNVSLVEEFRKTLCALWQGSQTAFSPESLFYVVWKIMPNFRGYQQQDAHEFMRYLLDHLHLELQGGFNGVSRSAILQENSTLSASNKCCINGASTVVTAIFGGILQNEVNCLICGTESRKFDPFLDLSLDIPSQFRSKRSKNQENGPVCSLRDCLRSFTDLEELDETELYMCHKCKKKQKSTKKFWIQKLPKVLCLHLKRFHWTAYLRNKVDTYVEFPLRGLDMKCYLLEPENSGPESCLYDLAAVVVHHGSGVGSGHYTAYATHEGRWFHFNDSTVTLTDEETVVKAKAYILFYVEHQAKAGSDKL

Target	log2 fold change [1]	log2 fold change [2]	log2 fold change [3]	log2 fold change [4]	log2 fold change [5]	log2 fold change [6]	log2 fold change [7]	log2 fold change [8]	log2 fold change [9]	log2 fold change [10]
XPNPEP3 (UniProt Q9NQH7)	0.061	0.044	0.019	-0.013	0.021	-0.002	-0.018	-0.015	-0.003	-0.028
WAPL isoform 3 (UniProt Q7Z5K2)	-0.086	-0.002	-0.05	-0.072	-0.057	-0.339	0.125	0.054	-0.003	-0.056
UHRF1BP1L (UniProt A0JNW5)	0.018	-0.051	-0.076	-0.009	0.193	0.242 (active)	-0.004	0.03	-0.027	-0.019
UFD1 isoform 1 (UniProt Q92890)	0.025	-0.018	-0.005	0	-0.04	0.04	0.021	-0.04	-0.016	0
VRK2 (UniProt Q86Y07)	0.004	0.003	0.32 (active)	0.21	-0.088	0.027	0.074	0.075	-0.03	0.109
WASHC2C, A0A096LPC5	0.01	-0.005	-0.159	-0.035	0.085	-0.214	0.057	0.008	-0.033	-0.125
TNPO1 (UniProt Q92973)	0.01	0.001	0.043	-0.01	-0.029	-0.193	-0.011	-0.006	0.032	-0.231 (active)
VPS41 (UniProt P49754)	-0.002	-0.033	-0.019	0.052	0.019	-0.383 (active)	0.026	0.037	0.003	0.063
TMEM192 (UniProt Q8IY95)	0.047	-0.014	-0.012	0.025	0.004	-0.481 (active)	0.029	0.051	-0.004	-0.019
TRIP10 isoform 2 (UniProt Q15642)	0.09	-0.032	-0.078	0.143	0.004	0.204	-0.118	-0.027	0.118	-0.01
UBC (UniProt P0CG48)	0.022	0.027	0.033	-0.064	0.008	0.167	0.296 (active)	0.042	-0.018	0.281 (active)
WARS2 (UniProt Q9UGM6)	-0.016	-0.075	-0.031	-0.017	-0.144	-0.204	0.016	-0.053	-0.026	-0.004
TUBA4A (UniProt P68366)	0.039	0.01	0.001	-0.044	-0.032	0	0.016	-0.039	-0.014	0.011
TMEM63B (UniProt Q5T3F8)	-0.01	-0.055	-0.002	-0.034	0.011	-0.157	-0.01	0.041	0.027	0.054
TRABD (UniProt Q9H4I3)	-0.046	0.007	-0.032	0.073	0.277	0.416 (active)	0.045	0.018	-0.005	-0.005
UBA1 (UniProt P22314)	-0.145	-0.058	-0.047	0.068	-0.15	-0.363 (active)	-0.055	0.019	0.023	0.336
USO1 isoform 2 (UniProt O60763)	0.05	-0.025	0.066	0.004	-0.061	-0.108	-0.01	0.008	-0.011	-0.005
XRCC5 (UniProt P13010)	-0.264	-0.104	-0.214	0.083	-0.175	-0.505 (active)	0.126	-0.01	0	-0.065
TMEM120A (UniProt Q9BXJ8)	-0.066	-0.183	-0.068	-0.003	-0.429	-0.006	-0.078	0.093	-0.065	0.051
VPS53 isoform 4 (UniProt Q5VIR6)	-0.035	0.011	-0.046	-0.022	-0.101	-0.142	0.095	0.076	-0.032	0.036
USP3 (UniProt Q9Y6I4)	0.035	-0.083	-0.126	-0.013	-0.107	-0.146	-0.145	-0.075	0.006	-0.006
TPP1 (UniProt O14773)	-0.007	-0.01	-0.006	-0.025	0.059	-0.492 (active)	0.043	-0.052	0.025	-0.009
TRAPPC6B (UniProt Q86SZ2)	-0.022	0.032	-0.001	-0.015	-0.138	0.032	0.032	-0.036	0.004	0.004
UBE2Q1 (UniProt Q7Z7E8)	0.024	-0.012	0.029	-0.015	-0.062	-0.192	-0.11	0.005	-0.01	-0.006
TOE1 (UniProt Q96GM8)	-0.15	-0.031	0.089	0.012	0.005	0.042	0.09	0.077	-0.067	-0.228
TTC4 (UniProt O95801)	-0.058	-0.031	-0.052	0.168	-0.072	-0.119	0.024	-0.015	-0.001	0
UBE2S (UniProt Q16763)	-0.065	-0.035	-0.037	0.03	-0.034	0.018	0.125	-0.05	-0.004	-0.055
WDR37 isoform 2 (UniProt Q9Y2I8)	0.144	-0.06	-0.39 (active)	-0.063	-0.118	-0.011	0.126	-0.029	-0.015	0.144
WRB (UniProt O00258)	0.006	0.014	-0.074	0.004	0.015	0.043	-0.043	-0.032	-0.006	0.011
TTC33 (UniProt Q6PID6)	0.059	0.058	-0.121	0.009	-0.023	-0.075	0.139	0.111	–	–
